In the supplement of paper PMC6555819:

Tests used:
Assay in all cases: PBM binding z-score (relative to random genomic background probes); higher = stronger binding; sequences stand for … in GC…GCGATTGACAGCGTAGAATGAAGG
[1] = system: RARb homodimer (NR concentration 270 nM)
Outline: (§1)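 Antibodies against each partner of ligand-free nuclear receptor dimers (one per run) detected binding on custom Agilent 4×180K protein-binding microarrays after 1 h incubation. The double-stranded probes had 34-nt variable regions carrying direct-repeat seeds, single-nucleotide variants, half-site ablations and random human genomic background sequences. Binding z-scores, from regression-normalized fluorescence, use the random background probes as reference.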

[2] = system: RARg:RXRa (NR concentration 270 nM, RXRa partner concentration 90 nM)
Outline: as §1

[3] = system: RARg homodimer (NR concentration 270 nM)
Outline: as §1

[4] = system: RXRa DBDmut IVT, anti-RXR (DBD mutation: RXRa K156A/R161A, NR concentration 90 nM)
Outline: as §1

[5] = system: RXRa homodimer (NR concentration 180 nM)
Outline: as §1

[6] = system: THRa:RXRa (NR concentration 90 nM, RXRa partner concentration 90 nM)
Outline: as §1

[7] = system: THRa homodimer (NR concentration 90 nM)
Outline: as §1

[8] = system: VDR homodimer (NR concentration 270 nM)
Outline: as §1

Row | Sequence | PBM binding z-score [1] | PBM binding z-score [2] | PBM binding z-score [3] | PBM binding z-score [4] | PBM binding z-score [5] | PBM binding z-score [6] | PBM binding z-score [7] | PBM binding z-score [8]
1 | ATCGAAAGGTCCTGAGGTGAGTATACAGAAAGGC | 1.02 | 1.36 | 0.977 | -0.513 | 1 | 1.98 | 0.778 | -0.0485
2 | TCTATTAGTTGAAGGGCAGCCGACGAGTCCGTTT | 0.841 | 0.303 | 0.318 | 1.74 | 0.258 | 0.00646 | 0.0713 | 1.27
3 | TCATATAGGTAGATGCTAGGTGAAAGTCCGATCT | 0.362 | 0.127 | 0.207 | 1.14 | 0.611 | 0.969 | 0.547 | 0.276
4 | CCAGACAGGTGAGAAGGTATCTCAGCCTCGATTA | -0.0686 | 0.015 | 0.26 | 0.0467 | 0.0793 | -0.219 | -0.183 | -0.56
5 | TCTTGTAGATCAACAGGAGGTTGAGAAAGATCGA | -0.533 | 0.156 | -0.228 | 0.313 | 0.301 | -0.174 | -0.919 | -0.475
6 | ATCTCTAGGTAATCAAGTTCAGTGAATGCCGAAC | 1.24 | 0.838 | 0.72 | 0.825 | 0.439 | 1.26 | 0.487 | 2.59
7 | TAGCCTAGGTCATGGGCCAGTAAACCACGCGAAC | 2.99 | 4.38 | 5.19 | 0.473 | 3.77 | 3.25 | 1.12 | 0.514
8 | TAGCCTAGGTCATGGGCCAGAATACCACGCGAAC | 2.86 | 4.27 | 4.29 | 0.064 | 3.81 | 2.89 | 1.07 | -0.109
9 | CCTAGCAGGCCAGGGTAACTCAAGCATTTCGCTT | -0.537 | -0.456 | -0.357 | -0.541 | -0.455 | -0.054 | -0.445 | -0.329
10 | TCATATAGGTAAATGCTAGGTGATAGTCCGATCT | -0.0324 | 0.496 | 0.457 | 1.37 | 0.854 | 0.78 | 0.138 | 0.168
11 | TATACAGGGTCAAAGGCCTGAGTACGAATGTCGA | 3.17 | 5.49 | 4.87 | 2.89 | 6.3 | 3.28 | 0.678 | 3.41
12 | ATCTCTAGGTAACCAAGTTCAGCGAATGCCGAAC | 1.63 | 1.03 | 1.06 | 0.597 | 0.733 | 1.51 | 0.797 | 2.79
13 | TCATATAGGTAAAGGCGAAAGTCGAACGATATGA | -0.012 | 0.425 | 0.439 | 0.563 | 0.727 | -0.186 | -0.507 | -0.251
14 | TAGCCCAGGTCATGCGGGCCAGTATAGTGTCGGC | 2.94 | 4.07 | 3.99 | 1.22 | 3.45 | 3.85 | 2.4 | 1.49
15 | GATACAGGGTCAGCTAGAGCCCAGAGTATGGAAA | 2.3 | 4.4 | 4.33 | 1.25 | 4.08 | 2.43 | 0.0746 | 0.264
16 | TCTTGTAGAACAGCAGGTTAAGAAAGCTGGCCAA | -0.365 | -0.24 | -0.558 | 0.506 | 0.0431 | -0.111 | -1.15 | -0.882
17 | CGTCCAAGTTCATAGGAGGTCAGTGAAGACAGAT | 4.1 | 4.63 | 5.14 | 4.98 | 3.69 | 4.73 | 1.52 | 6.53
18 | AGTCAAAGTTCACTAGGTAACGTACGATTCAGCT | 4.12 | 4.87 | 5.61 | 4.41 | 3.85 | 2.2 | 0.165 | 4
19 | CGTCCAAGGTCATAGGAGGTCAGTGACGACAGAT | 5.23 | 6.83 | 7.27 | 4.28 | 7.54 | 5.3 | 3.25 | 4.76

Row | Sequence | PBM binding z-score [1] | PBM binding z-score [2] | PBM binding z-score [3] | PBM binding z-score [4] | PBM binding z-score [5] | PBM binding z-score [6] | PBM binding z-score [7] | PBM binding z-score [8]
20 | TCTCGGAGGACACGAGAGGTCAGAGCTCGACATC | 4.3 | 3.89 | 4.28 | 0.77 | 3.07 | 3.98 | 1.64 | 1.81
21 | GCAAGTTGGTCAGTAAAAGGTCACACACCGGTCG | 5.2 | 5.36 | 4.48 | 0.685 | 5.47 | 3.61 | 1.82 | 1.96
22 | TCTTGTATATCAAGCAGGTTAAGAAAGCCTGAGT | 0.552 | 0.261 | -0.15 | 0.788 | 0.587 | 0.47 | -0.282 | 0.228
23 | ATCTCTAGATAACAAGTTCAGTGAAAGAGAGGAC | 1.37 | 0.77 | 0.933 | 0.583 | 0.621 | 0.754 | 0.108 | 2.72
24 | ATATGTATGTTATCGGGTCATTCAGTTTGCGCAT | 2.47 | 2.01 | 1.75 | 1.81 | 2.28 | 3.26 | 2.66 | 3.18
25 | TCTTGTAGATCAGCAGGTTAAAAAAGCTGGCCAA | 0.0977 | -0.388 | -0.402 | 0.516 | 0.184 | 0.165 | -0.53 | -0.268
26 | TTACCAAGGTGAAGGTCGCTGATCCCTCTGTAGA | 2.03 | 1.72 | 1.7 | -0.269 | 1.85 | 2.41 | 0.612 | -0.248
27 | GCGACTGGGGCATCAGCCGGTTACCATAACTTAA | 0.131 | 0.11 | 0.063 | -0.636 | -0.543 | -0.0849 | -0.579 | -0.974
28 | TAGCCTAGGTAATTGGGCCAGTATAGTACGCATC | -0.403 | -0.17 | -0.133 | -1.07 | -0.301 | -0.106 | -0.68 | -0.642
29 | ATCTCTAGGTAACAAGTGCAGTGAAAGAGAGGAC | 0.571 | 0.393 | 0.624 | -0.169 | 0.249 | 1.11 | 0.468 | 0.625
30 | TTACCAAGGTGAAAGGTCGATGATGCACGCCTTG | 2.3 | 3.83 | 2.15 | -0.254 | 4.5 | 3.04 | 0.568 | 0.119
31 | CGAACTAGCTCATCCAGGACAGTGAATACATTGA | 0.118 | -0.191 | 0.156 | 0.64 | 0.0877 | 1 | 0.936 | 0.271
32 | CCTGCTAGGCCAATGGTCAGCTAAAGCAGCTCGC | 0.323 | -0.216 | 0.173 | -0.154 | -0.899 | -0.489 | -0.709 | -0.962
33 | CCTAGTTGCTCAAGGTCACACACGCTATAGGTAC | 4.14 | 4.56 | 4.78 | 2.19 | 4.8 | 4.05 | 4.51 | 4
34 | TCTGCTAGGTCACTTGGTCAGCTAACGAGCTGCC | 3.07 | 4.03 | 4.52 | 1.54 | 2.41 | 2.58 | 0.574 | 0.129
35 | CAAACTAGGTCACGAAAGGTGAAAGTCGAATGAC | 4.73 | 5.68 | 6.37 | 1.59 | 5.25 | 4.82 | 1.92 | 0.591
36 | TAGCCTAGGTCATTGGGCCAGTAGAGTACGCATC | 3.11 | 3.83 | 4.04 | 1.34 | 2.79 | 2.88 | 0.722 | 1.3
37 | ATATCTAGGTTAGCTGGGGTCATTCAGACTAGGC | 3.96 | 4.04 | 3.18 | 1.88 | 5.32 | 5.07 | 3.53 | 5.14
38 | CGTCGAAGGTCAAAGGTCAGTGAAGAGATGACGG | 5.17 | 8.72 | 7.78 | 3.05 | 9.99 | 4.58 | 0.832 | 2.54

Row | Sequence | PBM binding z-score [1] | PBM binding z-score [2] | PBM binding z-score [3] | PBM binding z-score [4] | PBM binding z-score [5] | PBM binding z-score [6] | PBM binding z-score [7] | PBM binding z-score [8]
39 | GCGACTGGGGCATCAGGAGGTTACCATAACTTAA | 1.59 | 2.07 | 0.983 | 0.162 | 0.852 | 1.66 | -0.0939 | 0.186
40 | CCGACTGGGGCAGAAAGGTTACGATACCATCCGG | 2.38 | 1.96 | 1.37 | -0.562 | 2.09 | 1.15 | -0.229 | -0.0227
41 | GGAACGAGGGCAAGTTGAAAGCAGAGTTTGATGG | 1.57 | 1.12 | 1.98 | 2.41 | 0.747 | 1.12 | 0.0724 | 1.92
42 | CCTAGCAGGCCAATCTGGGACACTCAAGGCTTGA | -0.286 | -0.31 | 0.0826 | -0.25 | -0.458 | 3.08 | -0.247 | -0.728
43 | TAGCCTAGGTCATTCAGGGGCCAGTATCGAAAGC | 3.55 | 5.82 | 4.73 | 1.96 | 3.05 | 3.47 | 0.885 | 1.48
44 | CATACAGGGTCAGCTAGGCCAGCGTAGGGACGGC | 3.43 | 4.42 | 4.81 | 1.4 | 4.2 | 3.3 | 0.936 | 0.947
45 | CATCCAAGGTCAAGGTCAGTGAAAGAGACTCGAA | 5.3 | 6.9 | 7.48 | 3.81 | 6.28 | 4.48 | 3.62 | 3.23
46 | CAAACTAGGTCAAAGGTCAAAGTGGAGCCAACCA | 4.96 | 8.91 | 7.43 | 3.12 | 10.1 | 4.71 | 1.88 | 3.27
47 | TCTTGTAGATCAAAGTTTAAGAAAGCCGAAGCCT | 0.469 | 0.16 | 0.307 | 1.22 | 0.561 | 0.0453 | -0.571 | -0.214
48 | GTAACGAGGGCAAAGTTGATAGCATCTGTCGACG | 1.38 | 1.97 | 1.78 | 2.73 | 2.08 | 1.41 | -0.0253 | 1.7
49 | CAAACTAGGTCAAGAGGTCAGAGTCCGCTTCCCG | 5.42 | 7.29 | 7.22 | 2.53 | 6.9 | 3.88 | 2.15 | 3.34
50 | TCGAGTAGGTTAGGGGCATTAAGAATGGCGTCGA | 0.787 | 0.329 | 0.269 | 0.304 | 0.639 | 0.955 | 0.048 | 0.785
51 | TCGAGTAGGTTACCAATGGGGCATTGAGCTTTCT | 0.567 | 1.1 | 0.221 | 0.408 | 0.672 | 0.145 | -0.895 | -0.64
52 | ATATGTCGGTTAAGGGTCATTCAGGTTGGTTCGC | 3.68 | 4.69 | 3.43 | 2.21 | 4.55 | 3.42 | 1.7 | 4.47
53 | CTCGAAAGGTCGTGCTCAGGTGAGTCTACCAAAC | 2.6 | 5.27 | 3.98 | 2.42 | 4.89 | 4.01 | 0.948 | 1.03
54 | CGTCCAAGGCCATAGGAGGTCAGTGAAGACAGAT | 3.61 | 2.74 | 3.57 | 0.911 | 1.74 | 3.89 | 1.18 | 1.42
55 | TCGAGTAGGTTACCAATGAGGCATTCAGCTTTCT | -0.0486 | 0.457 | 0.0733 | 0.229 | 0.47 | -0.137 | -0.781 | -1.08
56 | TAGCCTAGGTCAGATCGGGCCAGTATCCGCTATA | 2.26 | 2.39 | 3.37 | -0.366 | 1.35 | 4 | 0.15 | -0.329
